The list is not random: actives were taken first. Their share in the collection is about 19%.
Shiga inhibitor – inhibitors of Shiga toxin in Vero cells; Vero cells, Shiga toxin protein synthesis inhibition reporter; 290,000 tested, 9.2% active; AID 2315; inhibition, % at 38.7 µM; in the data active means inhibition mostly above about 28%, no sharp cut-off; inactive means mostly below about 43%; further: 0% is about no effect
Pf growth 48h – inhibits P. falciparum growth in the first generation, 48 h; P. falciparum luciferase growth in erythrocytes, 48 h; Potency, µM (series often up to 28.7 µM), for inactives: at the top dose activity change, negative = inhibition, hits mostly inhibitors; 310,000 tested, 5.9% active; further: potency means the concentration at half of the fitted maximal effect; on the % scale 0 is the no-effect control and ±100 the full control effect
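Erythrocytes infected with P. falciparum carrying an integrated firefly luciferase reporter (2% hematocrit, 0.1% parasitemia final) were exposed to compounds in RPMI 1640 with 0.5% Albumax at 37 C, 5% CO2. Growth inhibition was scored as reduced luminescence.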
Marburg entry inh – inhibitors of Marburg virus binding or cell entry; Marburg virus pseudotyped entry inhibition, cell reporter; Potency, µM (highest dose often 37.8 µM), for the others: at the highest dose activity change, negative = inhibition, hits mostly inhibitors; 300,000 tested, 1.8% active; AID 540276; calls by dose curve; tested in HEK293 cells; further: potency means the concentration at half of the fitted maximal effect; on the % scale 0 is the no-effect control and ±100 the full control effect
Cycloheximide cs – affects cycloheximide protein synthesis inhibition readout, counter-screen; cell reporter, cycloheximide protein synthesis inhibition counterscreen; max response, %; 300,000 tested, 12% active; AID 2314; in the data active means max response mostly above about 13%, no sharp cut-off; inactive means mostly below about 14%; further: read at 38.3 µM for the half of the compounds with a filed dose; 0% is about no effect
LASV entry inh – inhibitors of Lassa virus binding or cell entry | 300,000 tested, 1.2% active | Lassa virus pseudotype entry inhibition, cell reporter | Potency, µM (titrated, usually from 37.9 µM), inactives show at the highest dose activity change, negative = inhibition, usual class: inhibitors | AID 540256; calls by dose curve; tested in HEK293 cells; further: potency means the concentration at half of the fitted maximal effect; on the % scale 0 is the no-effect control and ±100 the full control effect; nearly all actives have a fitted effect of over 50% in size
Pf growth 96h – inhibits malaria parasite growth, 96 h. P. falciparum luciferase reporter growth, 96 h. Potency, µM (highest dose often 28.7 µM), for the others: at the highest dose activity change, negative = inhibition, usual class: inhibitors. 320,000 tested, 6.9% active; further: potency means the concentration at half of the fitted maximal effect; on the % scale 0 is the no-effect control and ±100 the full control effect
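P. falciparum expressing integrated firefly luciferase grown in erythrocytes (2% hematocrit, 0.05% parasitemia final) with compounds for 96 hours at 37 C, 5% CO2. Growth inhibition read as loss of luminescence after adding luciferase detection reagent.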
The depositor's hits bear a star; [ ] = remark or other dose. Unless noted, the call rests on the fitted dose curve; in most records, active means well fitted inhibition curve with a large enough effect; inconclusive means small, poorly fitted or top-dose-only effect, or another doubt; inactive means no such curve, though single readings can be large or run the other way.

O=C1CC(c2ccc(F)cc2)c2cc3c(cc2N1)CCC3 (centres undefined) was read as Shiga inhibitor -10, Pf growth 48h 15µM*, Marburg entry inh inconclusive, Cycloheximide cs -4, LASV entry inh -17% and Pf growth 96h 25%.
Cc1ccc(-c2cc(C(=O)Nc3cc(C)ccc3C)[nH]n2)c(O)c1 was read as Shiga inhibitor 30*, Pf growth 48h inconclusive, Marburg entry inh inconclusive, Cycloheximide cs 18*, LASV entry inh 14% and Pf growth 96h inconclusive.
O=C(NCC1CCCO1)Nc1cccc(Cl)c1 (centres undefined) was read as Shiga inhibitor 27*, Pf growth 48h 52%, Marburg entry inh inconclusive, Cycloheximide cs 17* and LASV entry inh -8%.
COc1cccc(-c2nn(C)c3sc(C(=O)NCc4ccc(C)o4)cc23)c1 was read as Shiga inhibitor 28, Pf growth 48h inconclusive, Marburg entry inh inconclusive, Cycloheximide cs 23*, LASV entry inh inconclusive and Pf growth 96h inconclusive.
`Cc1cc(NC(=O)CN2C(=O)N(C)C3(CCCCC3)C2=O)ccc1Br` gave Pf growth 48h inconclusive and Pf growth 96h -26%.
For CC(C)(C)c1ccc(C(=O)NCC(=O)OCC(=O)Nc2nc(-c3ccc(F)cc3)cs2)cc1 the results were Shiga inhibitor 25, Pf growth 48h 24%, Marburg entry inh inconclusive, Cycloheximide cs 15, LASV entry inh 11% and Pf growth 96h 62%[5.75 µM].
`CC(C)C[C@H](NC(=O)c1[nH]cnc1C(=O)N[C@H](C)c1ccccc1)C(=O)OC(C)(C)C` gave Shiga inhibitor 15, Pf growth 48h inconclusive, Cycloheximide cs 6 and Pf growth 96h inconclusive.
Screening Cc1nc2ccc(NC(=O)c3ccco3)cc2nc1C returned Shiga inhibitor 59*, Pf growth 48h 18%, Cycloheximide cs 17* and Pf growth 96h 2%.
Screening O=C(CCN1C(=O)/C(=C\c2ccccc2)SC1=S)NCCCN1CCOCC1 returned Shiga inhibitor -6, Pf growth 48h 13µM*, Cycloheximide cs -1 and Pf growth 96h 7.4µM*.
COC(=O)COc1ccc(NC(=O)c2ccco2)cc1 was read as Shiga inhibitor 22, Pf growth 48h 7%, Marburg entry inh -1%, Cycloheximide cs 16*, LASV entry inh 21% and Pf growth 96h 0%.
O=C(CC1CCCC1)Nc1ccc(Cl)c(S(=O)(=O)N2CCOCC2)c1 was read as Marburg entry inh inconclusive and LASV entry inh 2.8µM*.
Screening Cc1ccc(NC(=O)c2cc(S(=O)(=O)NC3CCCCCC3)ccc2F)cc1F returned LASV entry inh -19%[46.1 µM].
Screening COCCNC(=O)c1cc(-c2ccc(-c3ccccc3)cc2)nc2ccccc12 returned Shiga inhibitor -14, Pf growth 48h 21%, Marburg entry inh inconclusive, Cycloheximide cs 1, LASV entry inh inconclusive and Pf growth 96h -5%.
For FC(F)(F)c1cc(-c2ccccc2)nc(NCC2CCCO2)n1 (centres undefined) the results were Shiga inhibitor -17, Pf growth 48h 3%, Marburg entry inh inconclusive, Cycloheximide cs -5, LASV entry inh -9% and Pf growth 96h 48%.
For C=C(C)c1cccc(C(C)(C)NC(=O)NCC2CCCO2)c1 (centres undefined) the results were Shiga inhibitor -14, Pf growth 48h 7.4µM*, Marburg entry inh -2%[46.1 µM], Cycloheximide cs -1, LASV entry inh 5% and Pf growth 96h 96%.
Screening COc1ccc(CCNc2nc(N3CCCCC3)nc(N3CCCCC3)n2)cc1OC returned Shiga inhibitor -2, Pf growth 48h 13µM*, Marburg entry inh inconclusive, Cycloheximide cs -2, LASV entry inh inconclusive and Pf growth 96h 14%.
`Cc1cc(C)nc(NC(=O)/C=C/c2cccs2)c1` gave Shiga inhibitor 108, Pf growth 48h 117%, Marburg entry inh inconclusive, Cycloheximide cs 19, LASV entry inh 10% and Pf growth 96h 199%.
For Cc1cc(OCC(=O)Nc2ccccc2N2CCCCC2)ccc1C(C)C the results were Pf growth 48h inconclusive, Marburg entry inh inconclusive, LASV entry inh inconclusive and Pf growth 96h 10µM*.
Screening Cc1ccc2nc(/C(C#N)=C/c3cccc(Br)c3)[nH]c2c1 returned Marburg entry inh inconclusive and LASV entry inh -12%[46.1 µM].
For O=S(=O)(c1ccc(F)cc1)n1ccc(-c2cccc(OCc3ccc(Cl)cc3Cl)c2)n1 the results were Shiga inhibitor -7, Pf growth 48h inconclusive, Marburg entry inh -21%, Cycloheximide cs -1, LASV entry inh -22% and Pf growth 96h 0.15µM*.
For CCCCC(=O)OCc1nc(N)nc(Nc2ccccc2C)n1 the results were Shiga inhibitor active, Pf growth 48h 0%, Marburg entry inh -25%, Cycloheximide cs 58*, LASV entry inh inconclusive and Pf growth 96h -2%.
For CCN(CC)S(=O)(=O)c1cccc(C(=O)Oc2cccc(NC(=O)c3cccs3)c2)c1 the results were Shiga inhibitor -5, Pf growth 48h 22%, Marburg entry inh 0%, Cycloheximide cs 25*, LASV entry inh 5% and Pf growth 96h 24%.
COc1ccc(-c2nnc(SCC(=O)N3CCCCC3)o2)cc1OC was read as Shiga inhibitor 8, Pf growth 48h 4%, Cycloheximide cs -1 and Pf growth 96h inconclusive.
Cc1ccccc1Oc1cc(NC(=O)CCCn2nc(C)c([N+](=O)[O-])c2C)cc([N+](=O)[O-])c1 was read as Shiga inhibitor -14, Pf growth 48h inconclusive, Marburg entry inh inconclusive, Cycloheximide cs -1, LASV entry inh -18% and Pf growth 96h 15µM*.
COc1ccc(C(O)P(=O)(OC(C)C)OC(C)C)c(OC)c1 (centres undefined) was read as Shiga inhibitor -4, Pf growth 48h 0%, Marburg entry inh inconclusive, Cycloheximide cs -1, LASV entry inh 2% and Pf growth 96h 1%.
COc1cccc(CNC(=O)CN(C)S(=O)(=O)c2ccc3c(c2)n(C)c(=O)c(=O)n3C)c1 was read as Shiga inhibitor 10, Pf growth 48h inconclusive, Cycloheximide cs 2 and Pf growth 96h inconclusive.
CCC(=O)Nc1cc(C)c(NC(=O)c2ccco2)cn1 was read as Shiga inhibitor 7, Pf growth 48h 14%, Marburg entry inh inconclusive, Cycloheximide cs 7, LASV entry inh 13% and Pf growth 96h -12%.
COC(=O)c1sc(NC(=O)C2c3ccccc3Oc3ccccc32)c(C(=O)OC)c1C was read as Shiga inhibitor 10, Pf growth 48h 1.7µM*, Marburg entry inh inconclusive, Cycloheximide cs 7, LASV entry inh 5% and Pf growth 96h 10µM*.

Screens from PubChem.
